SRC3 TRFRET art: TR-FRET detection interference compounds, artefact control for PPARgamma SRC-3 recruitment agonists, biochemical, TR-FRET ratio. TR-FRET artefact counter-screen, PPARgamma/SRC-3 format; stronger effect = higher value. hit rate 0.39% among 99,000. AID 1048, 2008. TR-FRET ratio at 8 µM; in the data active = TR-FRET ratio above about 2000
SRC2 TRFRET art: TR-FRET signal artefacts, primary screen, artefact control for PPARgamma SRC-2 agonist project, biochemical; TR-FRET artefact counter-screen; stronger effect = higher value; TR-FRET ratio at 8 µM; hit rate 0.4% among 200,000; AID 1049, 2008; in the data active = TR-FRET ratio above about 2000
PPARg SRC3 recr: PPARgamma agonists recruiting SRC-3 coactivator, primary screen, biochemical; Peroxisome proliferator-activated receptor gamma (Homo sapiens), P37231; biochemical PPARgamma/SRC-3 coactivator recruitment assay; activation, % at 8 µM; hit rate 0.26% among 200,000; AID 731, 2007; in the data active = activation above about 23%
Target sequence (P37231 whole entry, looked up): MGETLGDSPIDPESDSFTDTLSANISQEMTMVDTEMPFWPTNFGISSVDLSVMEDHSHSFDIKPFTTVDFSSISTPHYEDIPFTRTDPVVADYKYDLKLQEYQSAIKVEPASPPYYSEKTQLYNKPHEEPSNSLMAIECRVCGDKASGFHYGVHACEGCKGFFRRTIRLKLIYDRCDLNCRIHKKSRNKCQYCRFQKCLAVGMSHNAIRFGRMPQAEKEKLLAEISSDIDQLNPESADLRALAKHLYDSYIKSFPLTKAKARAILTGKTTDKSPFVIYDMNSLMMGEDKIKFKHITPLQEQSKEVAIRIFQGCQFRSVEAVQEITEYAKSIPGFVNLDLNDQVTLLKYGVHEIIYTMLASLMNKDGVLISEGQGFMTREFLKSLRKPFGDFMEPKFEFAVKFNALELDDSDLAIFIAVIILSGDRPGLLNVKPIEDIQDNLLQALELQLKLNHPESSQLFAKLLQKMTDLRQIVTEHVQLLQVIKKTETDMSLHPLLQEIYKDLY
PPARg SRC-1 ag: PPARgamma agonists recruiting SRC-1 coactivator, primary screen, biochemical. PPARgamma-SRC-1 coactivator recruitment biochemical assay. AID 631, 2007. Peroxisome proliferator-activated receptor gamma (Homo sapiens), P37231. hit rate 0.41% among 200,000. activation, % at 8 µM; in the data active = activation above about 19%
SRC1 TRFRET art: TR-FRET detection interference compounds, primary screen, artefact control for PPARgamma SRC-1 recruitment agonists, biochemical, TR-FRET emission ratio; TR-FRET detection artefact counter-screen; stronger effect = higher value; TR-FRET ratio at 8 µM; hit rate 0.34% among 99,000; AID 1051, 2008; in the data active = TR-FRET ratio above about 2300
PPARg SRC-2 ag: agonists of PPARg-SRC-2 recruitment, primary screen, biochemical, HTS; Peroxisome proliferator-activated receptor gamma (Homo sapiens), P37231; activation, % at 8 µM; PPARgamma LBD-SRC-2 recruitment; hit rate 0.34% among 200,000
PPARg SRC2 conf: agonists of PPARgamma SRC-2 coactivator recruitment, confirmation, biochemical, HTS. shares compounds with PPARg SRC3 recr. biochemical SRC-2 recruitment by PPARgamma. activation, % at 8 µM. hit rate 52% among 790
PPARg SRC1 conf: PPARgamma agonists recruiting SRC-1 coactivator, confirmation, biochemical; PPARgamma–SRC-1 coactivator recruitment biochemical assay; shares compounds with PPARg SRC3 recr; AID 1300, 2008; hit rate 43% among 790; activation, % at 8 µM; in the data active = activation above about 20%
PPARg SRC3 ag: PPARgamma-driven SRC-3 coactivator recruitment agonists, confirmation, biochemical; biochemical PPARgamma-SRC-3 coactivator recruitment, agonist mode; activation, % at 8 µM; shares compounds with PPARg SRC3 recr; hit rate 29% among 790; in the data active = activation above about 24%
A number is an active result; – = inactive; · = no result shown. An excerpt weighted towards active compounds, which were near 0.9% of everything screened. Rule as the data show it, unless noted: active = activation above about 22%; inactive = the rest.

SMILES	SRC3 TRFRET art	SRC2 TRFRET art	PPARg SRC3 recr	PPARg SRC-1 ag	SRC1 TRFRET art	PPARg SRC-2 ag	PPARg SRC2 conf	PPARg SRC1 conf	PPARg SRC3 ag
CCCCSc1cnn(-c2ccccc2)c(=O)c1SCCCC	·	1992	44.7	23.6	·	27.9	39.7	23.6	25.6
CC12CCC(C(=O)N(CSC(=S)N/N=C\c3ccccc3O)C1=O)C2(C)C (configuration not stated)	·	–	43	–	·	30	46	43	25
NS(=O)(=O)c1ccc(CNC(=O)c2cc(-c3ccccn3)nc3ccc(Cl)cc23)cc1	3729	2879	54.3	62.7	3155	64.1	33.2	27.0	–
Cc1c(-c2cccs2)[n+](=O)c2c(n1[O-])CCCC2	–	–	–	–	–	–	·	·	·
COc1cc2cc3c(N)c(C(=O)NCc4ccco4)sc3nc2cc1OC	·	–	–	21.0	·	–	–	–	–
CCn1c(=O)cc(SCC(=O)NCC2CCCO2)c2ccccc21 (configuration not stated)	·	2825	65.8	30.9	·	50.1	35.5	21.4	–
COc1ccc(NC(=O)c2oc3cc(C)c(C)cc3c2C)c(OC)c1	·	–	–	–	·	–	·	·	·
N/C(=N\OC(=O)COc1ccc(Br)cc1Cl)c1ccccn1	–	–	–	–	–	–	·	·	·
Cc1nc(SCC(O)CCl)c([N+](=O)[O-])[nH]1 (configuration not stated)	·	–	–	–	·	–	·	·	·
c1csc(-c2cnc3ccccc3n2)c1	–	–	–	–	–	–	·	·	·
Cc1ccc(CNC(=O)Cn2cc(C(F)(F)F)ccc2=O)cc1	–	–	–	–	–	–	·	·	·
CCOC(=O)C1=C(C)Nc2ccccc2N=C1NC(=O)c1cccc(S(=O)(=O)N(C)C)c1	·	–	–	–	·	–	·	·	·
Oc1cc2c(cc1O)C1c3ccc(O)c(O)c3OCC1(O)C2 (configuration not stated)	–	–	–	27.1	–	–	–	–	–
N#Cc1c(-c2ccccc2)ccnc1Oc1ccccc1	·	–	–	–	·	–	·	·	·
Clc1cccc(-c2ccc(C=Nc3ccc(N4CCOCC4)cc3)o2)c1	–	2011	–	27.5	–	26.4	34.6	25.5	–
CCC1(C)CC(c2nc(-c3ccc(OC)cc3)cs2)CCS1 (configuration not stated)	–	–	–	–	–	–	·	·	·
O=C(C1=C[C@@H](c2ccccc2)C[C@@H](OCc2ccc(CO)cc2)O1)N1CCCCCCC1	–	–	–	–	–	–	·	·	·
CCN(CC)S(=O)(=O)c1ccc(C(=O)NCc2ccc3c(c2)cc(C)n3C)cc1	·	4972	49	26	·	75	158	120	102
Cn1c(SCC(=O)c2ccc3c(c2)Cc2ccccc2-3)nnc1-c1cccc(N)c1	–	–	–	–	–	–	·	·	·
O=C1CN(C(=O)COC(=O)CNS(=O)(=O)/C=C/c2ccccc2)c2ccccc2N1	–	–	–	–	–	–	·	·	·
CCn1c(C)nc2cc(S(=O)(=O)N3CCCC3)ccc21	·	–	–	–	·	24	–	–	–
Fc1ccccc1CSc1ncnc2c1oc1ccccc12	·	2035	51	46	·	–	49	38	32
CN(c1nc(-c2ccc(Br)cc2)cs1)C1CCS(=O)(=O)C1 (configuration not stated)	–	–	–	–	–	–	·	·	·
COc1cccc(CN(C(=O)/C=C/c2ccc(Cl)cc2)C2CCS(=O)(=O)C2)c1 (configuration not stated)	–	–	–	–	–	–	·	·	·
Cc1cc(-c2n[nH]c(=S)n2-c2ccccc2)nn1C	–	–	–	–	–	–	·	·	·
SMILES	SRC3 TRFRET art	SRC2 TRFRET art	PPARg SRC3 recr	PPARg SRC-1 ag	SRC1 TRFRET art	PPARg SRC-2 ag	PPARg SRC2 conf	PPARg SRC1 conf	PPARg SRC3 ag
Cc1ccc2[nH]c3c(=S)nc[nH]c3c2c1	2834	2733	–	23	–	38	–	–	–
CCCOc1ccc(CNCCCOCC)cc1OC	–	–	–	–	–	–	·	·	·
COCCNC(=S)N(Cc1cc2cc(C)ccc2n2nnnc12)C1CCCC1	–	–	–	–	–	–	·	·	·
O=C(NCCC1=CCCCC1)Nc1ccc2nsnc2c1	–	–	–	28	–	27	–	–	–
COc1ccc(OC)c(NC(=O)Nc2cc(C(=O)O)ccc2C)c1	–	–	–	–	–	–	·	·	·
COc1ccc(CNC(=O)CSc2nc(-c3ccccc3)cc(-c3cccs3)c2C#N)cc1	·	3077	–	–	·	55	26	25	–
S=c1[nH]nc(-c2cccc(Br)c2)o1	·	4187	150	94	·	108	68	48	48
COC(CN1C(=O)C(O)=C(C(C)=O)C1c1ccccn1)OC (configuration not stated)	·	–	–	–	·	–	·	·	·
Cc1cc2c(cc(C(=O)OC(C(=O)NCc3ccco3)C(C)C)n2C)o1 (configuration not stated)	·	–	–	–	·	–	·	·	·
O=C(O)c1cnn(-c2ccccc2)c1-n1cccc1	·	–	–	–	·	–	·	·	·
c1ccc(Sc2ncnc3c2oc2ccccc23)nc1	·	–	–	–	·	–	·	·	·
O=c1c2sccc2nc(SCc2cc(=O)n3cc(Br)ccc3n2)n1Cc1ccccn1	2195	2046	–	23	2338	23	–	–	–
COc1ccc(N(CN2C(=O)C3CC=CCC3C2=O)C(=O)c2ccco2)cc1 (configuration not stated)	·	–	–	18.7	·	–	–	–	–
Cc1nn(C)c(-c2n[nH]c(=S)n2-c2ccccc2)c1Cl	2211	2081	–	24	–	–	–	–	–
NS(=O)(=O)c1ccc(-c2ccc(/C=C3\C(=O)Nc4cc(Cl)ccc43)o2)cc1	–	–	–	26.6	–	–	30.7	–	–
COc1ccc(-c2cc(-c3ccccc3)nc(SCC(=O)Nc3ncc(C)s3)c2C#N)cc1	–	–	–	–	–	–	·	·	·
CC(=O)N=c1sc2nc3ccccc3nc2n1N(C(C)=O)C(C)=O	–	–	–	–	2476	26	44	31	29
Cc1ccc(Cl)cc1-c1ccc(C=Nc2ccc(N3CCOCC3)cc2)o1	2494	2256	27.0	32.8	2713	37.0	47.3	34.2	27.8
Cc1ccc(NC(=O)CCSCCc2ccccn2)cc1	–	–	–	–	–	–	·	·	·
Cc1cc2cc(CNC(=O)c3ccc(S(=O)(=O)N4CCCC4)cc3)ccc2n1C	·	5041	88	60	·	83	100	84	59
Cc1ccc(CSc2nc3ccsc3c(=O)n2Cc2ccccn2)cc1	–	–	–	–	–	–	·	·	·
O=C(CSc1ncnc2c1oc1ccccc12)Nc1cccc(C(F)(F)F)c1	·	2069	29	21	·	35	30	20	–

From PubChem
